TROY signal inh = blocks TROY-dependent signaling in reporter cells | Q293 LMP1-TROYcd NF-kB luciferase reporter, 4 h | inhibition, % at 10 µM | hit rate 0.98% among 360,000 | AID 1347056;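 active = compounds whose plate-normalised and pattern-corrected inhibition of the luciferase reporter signal at the single screening dose is 50% or more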
HIF-2a block = blocks HIF-2a reporter activity. 786-0 RCC cells HIF-2a reporter, luciferase luminescence, overnight. inhibition, % at 18.8 µM. hit rate 0.72% among 360,000. AID 624352;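 active = inhibition of the luminescence signal of 40% or more relative to plate controls, in a single-dose primary screen at 18.75 µM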
Peg3 promoter = Peg3 promoter activity inhibition; inhibition, % at 20 µM; AID 588405; HeLa PEG-Prom luciferase reporter, luminescence, overnight; hit rate 1.7% among 360,000;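 active = inhibition of at least 50% at 20 µM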
TWEAK Fn14 block = inhibitors of TWEAK-Fn14 interaction signaling; TWEAK-stimulated Fn14 reporter cells, luciferase luminescence, 8 h; inhibition, % at 10 µM; AID 1159606; hit rate 2% among 360,000; in the data active = inhibition above about 50%
CF NFkB block = blocks PAF-induced NF-kB reporter in cystic fibrosis cells | inhibition, % at 5 µM | hit rate 0.86% among 360,000 | KKLEB NF-kB-GFP reporter, GFP fluorescence overnight;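 active = at least 50% inhibition at 5 µM, scaled per plate between neutral and stimulator controls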;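 also: PAF is a Pseudomonas aeruginosa culture filtrate used as stimulus; plate controls were PAF-stimulated DMSO wells for no effect and unstimulated DMSO wells for full effect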
KKLEB cytotox = CF airway cell cytotoxicity counter-screen; KKLEB CF airway cells viability, ATPlite luminescence, overnight; active compounds read low; cells stimulated with P. aeruginosa culture filtrate; activity change (cytotoxicity), % at 5 µM; hit rate 0.36% among 360,000; AID 602141;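 active = corrected activity change at or below -50% at 5 µM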
* hit, by the source's call; . = not tested or not shown. Rows were chosen to be rich in hits. Some 4% of all compounds tested hit in one or more screens of this group.

SMILES	TROY signal inh	HIF-2a block	Peg3 promoter	TWEAK Fn14 block	CF NFkB block	KKLEB cytotox
CC1CCc2c(sc3nc(SCC(=O)O)n(-c4ccccc4)c(=O)c23)C1 (centres undefined)	-27	6	-1	89*	-10	8
COC(=O)C1ON2OC(C(=O)OC)C(C(=O)OC)C2C1CC(C)=O (centres undefined)	-6	1	15	-26	7	-8
O=C(Oc1ccc2c(c1)OCO2)c1ccncc1	12	7	-5	-17	14	-5
O=C(NCCc1cccc(Cl)c1)c1ccc(OC2CCN(Cc3ccccn3)CC2)cc1	73*	13	-17	82*	16	-8
COc1ccc(CC(N)c2csc(NC(=O)Nc3ccccc3Oc3ccccc3)n2)cc1 (centres undefined)	16	4	98*	-9	20	-16
Oc1ccc(C=Nc2ccc(N3CCOCC3)cc2)c(O)c1	45	4	2	28	8	2
Cc1ccccc1NC(=O)C(Cl)=C(Cl)Cl	-5	-41	55*	12	-17	12
Cc1cc(CC(=O)O)c(C)cc1CC(=O)O	6	2	12	-10	19	4
COc1ccc(OCc2cc(C(=O)NC3CCOC(C)(C)C3)no2)c2ccccc12 (centres undefined)	-46	-183	-321	61*	-14	7
O=C(CSc1nc2[nH]ncc2c(=O)n1-c1ccccc1)NCCc1ccccc1	1	8	1	-3	-4	3
CC(C)CCNC(=O)C(c1ccc(O)cc1)N(Cc1cccs1)C(=O)C1COc2ccccc2O1 (centres undefined)	28	-8	51*	55*	5	-3
CCN1CCN(c2ccc(S(=O)(=O)N3CCCCC3)cc2NC(=O)c2ccccc2)CC1	-17	4	13	2	-9	17
O=[N+]([O-])c1ccc(-c2c(O)c3ccccc3c3nc4ccccc4nc23)cc1	54*	-3	52*	22	42	-9
O[C@@H](c1cc(C(F)(F)F)nc2c(C(F)(F)F)cccc12)[C@H]1CCCCN1	-12	0	103*	36	16	-10
Cc1ccc2c(C)nc(Nc3nc(CSc4nnc(C)s4)cc(=O)[nH]3)nc2c1	-19	39	39	2	-10	-1
O=C(c1cc(F)c(F)c(F)c1F)N1CCN(C(=O)C2CCCO2)CC1 (centres undefined)	-13	10	5	11	13	0
CCOC(=O)c1c(-c2ccccc2Cl)csc1NC(=O)CSc1nc(C)cc(=O)[nH]1	59*	15	29	12	6	10
CCOC(=O)CSc1nc2ccc(NC(=O)CSc3nnnn3Cc3ccccc3)cc2s1	9	26	19	9	5	-10
N#C/C(N=Nc1ccccc1O)=N\Nc1ccccc1O	46	-71	67*	88*	-46	1
CC(NC(=O)/C=C/c1cnc2ccccc2n1)C12CC3CC(CC(C3)C1)C2 (centres undefined)	75*	3	-6	77*	-7	-13
COc1ccc(Br)c(Cn2c(C)c(C(=O)NCc3ccccc3C(F)(F)F)sc2=O)c1	69*	6	14	13	20	-13
O=C(N/N=C/c1coc2ccccc2c1=O)c1ccccc1	-10	10	11	9	6	3
N#CC1=C(N)N(c2ccc(Cl)c(Cl)c2)C(=O)C1	6	2	8	-17	6	-25
COc1ccc(-c2nnn(CC(=O)N(CC3CCCO3)C(C(=O)NC(C)(C)C)c3ccco3)n2)cc1OC (centres undefined)	7	17	7	7	11	-15
O=c1c(N=Nc2ccc(O)cc2)c(-c2ccccc2)[nH]n1-c1ccc([N+](=O)[O-])cc1	-2	7	-16	4	18	-34
SMILES	TROY signal inh	HIF-2a block	Peg3 promoter	TWEAK Fn14 block	CF NFkB block	KKLEB cytotox
Oc1ccccc1C=NNC(=S)NC1CC2C=CC1C2 (centres undefined)	-40	-211	-174	1	25	-32
CCCC(=O)NC(NC(=S)Nc1c(C)n(C)n(-c2ccccc2)c1=O)C(Cl)(Cl)Cl (centres undefined)	.	14	14	82*	2	2
Cc1ccc(-c2nc(N/N=C/c3cccnc3)c3ccccc3n2)cc1	-3	-221	-114	43	-28	-71*
COc1ccc(NS(=O)(=O)c2ccc3nc(COc4cccc5ccccc45)[nH]c3c2)cc1	38	22	30	59*	-10	-16
COc1ccc(N(C(=O)Cn2nnc(-c3ccccc3F)n2)C(C(=O)NCC2CCCO2)c2ccc(Cl)cc2)cc1 (centres undefined)	-37	21	58*	2	-11	2
O=C(Nc1ccc(NC(=O)C2CCCCC2)cn1)c1ccco1	30	15	-7	75*	17	4
COc1ccc(OC)c(NC(=O)Nc2cccnc2)c1	-13	-9	7	52*	-9	5
CN(C)C(=O)N1CCN(S(=O)(=O)c2ccc3ccccc3c2)CC1	-8	8	11	101*	-16	6
Cc1ccc(NC(=O)c2cc(=O)n(Cc3ccccc3)c(=O)[nH]2)cc1C	-15	12	6	7	16	-9
CC1(C)CC(=O)C(N=Nc2cccnc2)=C(O)C1	6	-2	2	-14	-15	2
Cc1ccc(CNC(=O)c2oc3ccc(S(=O)(=O)N4CCC5(CC4)OCCO5)cc3c2C)cc1	34	23	51*	54*	9	-25
COc1cc(C)nc(Oc2ccc(/C=N/O)cc2)n1	-11	-10	-8	5	8	2
N/C(=N\OC(=O)c1ccc(F)cc1)c1nonc1N	-70	-31	-20	-14	-14	6
CCOc1ccc(NC(=O)N(O)C2(C#N)CCCCC2)cc1	-23	6	96*	-32	-7	7
O=CNc1cc(-c2ccc(C(=O)NC3CC3)cc2)cn2c(-c3ccccc3)cnc12	1	-52	61*	4	23	-17
O=C(NCc1ccc(C(F)(F)F)cc1)c1cccc2c(-c3ccc(F)c(F)c3)coc12	-4	-25	-4	2	-21	13
Cc1cc(C)nc(SCC(=O)c2cc3ccccc3oc2=O)n1	0	-15	-37	-4	7	2
